# Measured values taken from PubChem BioAssay (NCATS).
# Results filed as inconclusive are left out. A number with no mark means an inactive call. Activity calls are given as the source filed them. The call rests on the fitted dose curve; in most records, active means well fitted inhibition curve with a large enough effect; inconclusive means small, poorly fitted or top-dose-only effect; inactive means flat fitted curve, though single readings scatter.
# Molecular target: Calcium and integrin-binding protein 1 (Homo sapiens) (UniProt Q99828)
# Sequence (Q99828 whole entry, looked up): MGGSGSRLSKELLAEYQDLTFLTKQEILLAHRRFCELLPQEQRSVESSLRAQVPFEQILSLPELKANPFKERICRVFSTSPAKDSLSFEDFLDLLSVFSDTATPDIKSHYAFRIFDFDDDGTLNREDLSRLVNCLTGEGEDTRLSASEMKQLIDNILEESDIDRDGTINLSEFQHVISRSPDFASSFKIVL
# Experiment: Primary qHTS for Identification of Calcium Integrin Binding Protein 1 (CIB1) Competitor (AID 1508620);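 further: GST tagged CIB1 binding a fluorescein labelled alphaIIb integrin peptide tracer; top concentration of the series differs between compounds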
# Settings: CIB1-GST / FITC-alphaIIb peptide fluorescence polarization; series mostly up to 114 µM; activity change, negative = inhibition: at the top concentration
# Description: Assay Provider: Ulhas P. Naik, PhD Sidney Kimmel Medical College Thomas Jefferson University, Philadelphia, PA Primary function of platelets is to maintain hemostasis. At the site of vascular injury, platelets adhere to adhesive proteins such as collagen and von Willebrand factor. Adherent platelets are activated and generate soluble platelet agonists such as thrombin, ADP and thromboxane A2. Following exposure of circulating platelets to these agonists, results in platelet shape change, granule secretion and activation of platelet integrin alphaIIb-beta3. Ligand binding to activated integrin alphaIIb-beta3 triggers outside-in signaling, leading to platelet aggregation, stabilization of platelet plug, and clot retraction. Upon atherosclerotic plaque rupture also causes platelet plug formation, which underlies a number of cardiovascular diseases such as myocardial infraction and stroke. A number of anti-platelet drugs such as aspirin, clopidogrel, prasugrel, vorapaxar, and eptifibatide are currently available to prevent the thrombotic complications. However, these anti-platelet agents have several limitations including inherent variability in individual responses, developing resistance, and serious bleeding side effects. For these reasons they are not suitable for long-term protection. Based on the experiences with current anti-platelet drugs, it appears that the most useful therapeutic approach is to intersect the secondary responses such as integrin outside-in signaling or recruitment of platelets by TxA2 and secreted ADP. Compounds, which can largely preserve the primary hemostatic function of platelets but inhibit secondary response will be most desired therapeutic agents for treatment of cardiovascular disease. CIB1 is a calcium integrin binding protein, which specifically interact with the alphaIIb subunit of integrin alphaIIb-beta3. Binding of CIB1 to alphaIIb regulates the outside-in signaling in platelets, which is needed for thrombus stabilization and thrombus growth. […] Therefore, we propose that discovery of a small molecule that can prevent the association of CIB1 and alphaIIb-beta3 will be a potential anti-platelet agent that can block the thrombus formation without undue effect on hemostasis. Reference: [1] Naik MU, Nigam A, Manrai P, et al. CIB1 deficiency results in impaired thrombosis: the potential role of CIB1 in outside-in signaling through integrin alpha IIb beta 3. J Thromb Haemost.
# PROTOCOL TABLES SEQUENCE No. (1, 2, 3, etc.); […] (e.g., Cells, Incubation, Reagent, etc.); VALUE and DESCRIPTION. 1; Reagent; 3 uL; Protein or buffer (4/3x) 2; Compound; 46 nL; Control inhibitor / compound library 3; Time; 15 min; Room temperature incubation 4; Reagent; 1 uL; Fluorescent labeled peptide (4x) 5; Time; 1000 rpm; Centrifuge 6; Time; 15 min; Room temperature incubation 7; Detection; Ex 480/ Em 540; ViewLux Fluorescence Read NOTES (numbers refer to sequence above) 1; Protein Mixture: C1B1-GST (final concentrations of 1 uM). […] 3; Room temperature incubation. 4; Fluorescent Labeled Peptide: FITC-aIIb (final concentration of 100 nM). Sequence of alphaIIb peptide: Acetyl-[…]-FITC (purity is 95.83%). 5; Centrifuge 1000 rpm (164 g) for 15 seconds. 6; Room temperature incubation. 7; ViewLux Fluorescent Polization Read: excitation = 480(20) / emission = 540(25) S and P; FITC Dichroic mirror.
# On the % scale 0 is the no-effect control and ±100 the full control effect.
SMILES,"activity change, negative = inhibition",Potency
C[C@@H]1CC2=CC(=O)CC[C@@H]2[C@H]2CC[C@@]3(C)[C@@H](CC[C@]3(C)O)[C@@H]21,-3.29%,
Cc1ncsc1CCCl,-1.54%,
CN(C)CCc1c[nH]c2cccc(OP(=O)(O)O)c12,3.22% [at 228 µM],
NCCc1ccc(O)cc1,6.67%,
CN1CC[C@]23c4c5ccc(O)c4O[C@H]2[C@@H](O)CC[C@H]3[C@H]1C5,2.83% [at 228 µM],
CN1CCC(O)(c2ccc(F)cc2)C(C(=O)c2ccc(F)cc2)C1 (stereo not given),-2.18%,
C[C@](O)(CS(=O)(=O)c1ccc(F)cc1)C(=O)Nc1ccc(C#N)c(C(F)(F)F)c1,-0.624% [at 57.7 µM],
O=C1CN=C(c2ccccc2)c2cc([N+](=O)[O-])ccc2N1,0.521%,
COc1ccc2c(c1OC)C(=O)O[C@H]2[C@@H]1c2cc3c(cc2CCN1C)OCO3,-0.725%,
CCC(CC)(CNC(=O)CCCO)c1cccc(OC)c1,1.09%,
COC1CC(=C(c2cccs2)c2cccs2)C[N+](C)(C)C1 (stereo not given),1.9%,
CC(C)=CC1C(C(=O)OCN2C(=O)C3=C(CCCC3)C2=O)C1(C)C (stereo not given),-3.73%,
[N-]=[N+]=CC(=O)OC[C@H](N)C(=O)O,-3.14%,
COc1cc(CC(C)N)cc(OC)c1OC (stereo not given),3.83% [at 228 µM],
CCC(C)(C)c1ccc(O)cc1,-1.9%,
CN1C(=O)NC(=O)C(C)(C2=CCCCC2)C1=O (stereo not given),-3.58%,
CC(Cc1ccccc1)N(C)Cc1ccco1 (stereo not given),3.69%,
CC[N+]1(CC)CCC(OC(=O)C(O)(c2ccccc2)c2ccccc2)C1 (stereo not given),-0.63%,
C[C@H]1[C@@H]2Cc3ccc(O)cc3[C@@]1(C)CCN2C,-3.8% [at 573 µM],
CCN[C@H](C)Cc1cccc(C(F)(F)F)c1,-2.78% [at 228 µM],

SMILES,"activity change, negative = inhibition",Potency
c1ccc(N2CCNCC2)cc1,2.77%,
O=c1[nH]c2ccccc2n1C1CCNCC1,-2.42%,
COc1ccc2c3c1O[C@H]1[C@H](O)CC[C@H]4[C@@H](C2)N(C)CC[C@@]341,6.75% [at 228 µM],
CCC1(c2ccccc2)C(=O)N(COC)C(=O)N(COC)C1=O,1.57%,
C[C@]12CC[C@@H]3c4ccc(OC(=O)N(CCCl)CCCl)cc4CC[C@H]3[C@@H]1CC[C@@H]2OP(=O)(O)O,,inactive
C[C@]12CCC(=O)C=C1CC[C@@H]1[C@H]3CC[C@](C)(O)[C@@]3(C)CC[C@@H]12,7.29% [at 228 µM],
CN1CC[C@]23c4c5ccc(O)c4O[C@H]2[C@@H](O)C=C[C@H]3[C@H]1C5,2.77% [at 228 µM],
Nc1nc(N)nc(NC2CC2)n1,2.88%,
C[C@]12CC[C@H]3[C@@H](CCC4=CC(=O)CC[C@@H]43)[C@@H]1CC[C@@H]2OC(=O)CCC1CCCCC1,-4.61%,
CC(C)(C)NCC(O)c1cc(Cl)c(N)c(C(F)(F)F)c1 (stereo not given),0.693%,
C#CC(O)(C=CCl)CC (stereo not given),3.42%,
CC(Cc1ccccc1)NCCn1cnc2c1c(=O)n(C)c(=O)n2C (stereo not given),6.47% [at 228 µM],
CCCOC(=O)c1cncn1C(C)c1ccccc1 (stereo not given),3.32%,
O=C(O)CCCc1ccc(N(CCCl)CCCl)cc1,,inactive
O=C(O)c1ccc(=O)[nH]c1,3.24%,
CC(C)NC(C)C,7.29%,
CC(=O)OCC1=C(C(=O)O)N2C(=O)[C@@H](N)[C@H]2SC1,,inactive
O=[N+]([O-])O[C@H]1CO[C@H]2[C@@H]1OC[C@H]2O[N+](=O)[O-],-3.02%,
CC(C)N(CCC(C(N)=O)(c1ccccc1)c1ccccn1)C(C)C (stereo not given),,inactive
C[C@H](N)C(=O)c1ccccc1,4.42% [at 228 µM],
